# Laboratory results taken from publication PMC12670160, “A drug-repurposing screen of FDA- and EMA-approved drugs identifies two NF-κB inhibitors active against eumycetoma” (Journal of Antimicrobial Chemotherapy, 2025).
# Structures can show the parent of a compound that is named as a salt. Out of some 5,300 compounds screened, about 130 (2.5%) showed an effect of 50% or more. The entries come from a sample that favours strong results as a whole.
# Test system: M. mycetomatis strain mm55
# Settings: primary screen, metabolic activity vs growth control; 96 h, 2 µM; inhibitor
row,SMILES,% viability [%]
1,"CCOC(=O)c1ccc(NC2CCCCC2)c(N)c1 [ONC0000320, ferrostatin1]",39.11
2,"O=C(OOC(=O)c1ccccc1)c1ccccc1 [ONC0003111, benzoyl peroxide]",80.87
3,"CN1CCN(CCCN2c3ccccc3Sc3ccc(C(F)(F)F)cc32)CC1 [ONC0003239, trifluoperazine hydrochloride]",119.8
4,"Cc1cc(C)c(NC(=O)N(Cc2ccc3c(c2)Cc2ccccc2-3)C2CCCCCC2)c(C)c1 [ONC0000194, ym750]",45.17
5,"O=C1NCN(c2ccccc2)C12CCN(CCCC(c1ccc(F)cc1)c1ccc(F)cc1)CC2 [ONC0003520, fluspirilene]",48.06
6,"CN(C)[C@@H]1C(=O)C(C(N)=O)C(=O)[C@@]2(O)C(=O)C3C(=O)c4c(O)ccc(Cl)c4[C@@H](O)[C@H]3C[C@@H]12 (stereo partly drawn) [ONC0000432, demeclocycline hydrochloride]",77.24
7,"Cl.O=C(c1ccc(-c2ccc(Cl)cc2)o1)N(Cc1ccccn1)c1ccc(N2CCNCC2)cc1 [ONC0002178, mk2in1 hydrochloride]",65.24
8,"O=C1c2c(O)cccc2[C@H]([C@@H]2O[C@H](CO)[C@@H](O)[C@H](O)[C@H]2O)c2cc(CO)cc(O)c21 [ONC0002367, aloin]",94.66
9,"COc1ccc(S(=O)(=O)Nc2cc(Cl)cc(Cl)c2OC)cc1N1CCNCC1 [ONC0000041, sb399885]",47.84
10,"CCCCCCCCc1ccc(CCC(N)(CO)CO)cc1 [ONC0005159, fingolimod fty720 hcl]",130.1
11,"CCCC[C@H](NC(C)=O)C(=O)N[C@H]1CC(=O)NCCCC[C@@H](C(=O)O)NC(=O)[C@H](Cc2c[nH]c3ccccc23)NC(=O)[C@H](CCCN=C(N)N)NC(=O)[C@@H](Cc2ccccc2)NC(=O)[C@H](Cc2cnc[nH]2)NC1=O [ONC0002156, bremelanotide acetate]",73.73
12,"CCOC(=O)Nc1nc2ccccc2[nH]1 [ONC0004223, lobendazole]",137.9
13,"COc1c2ccoc2cc2oc(=O)ccc12 [ONC0003294, bergapten]",47.96
14,"CC[C@@]1(O)C(=O)OCc2c1cc1n(c2=O)Cc2cc3c(N)cccc3nc2-1 [ONC0005467, 9aminocamptothecin]",102.4
15,"Nc1nc2nc[nH]c2c(=S)[nH]1 [ONC0003925, tioguanine]",107.9
16,"CCCC[C@H](C)C[C@H](O)/C=C/[C@H]1[C@H](O)CC(=O)[C@@H]1CCCC/C=C/C(=O)O [ONC0005482, limaprost]",96.34
17,"CNCCN(C)Cc1c[nH]nc1-c1ccc(O[C@H]2C[C@H](OCCC3CCOCC3)C2)cc1.Cl [ONC0000962, epz020411 hydrochloride]",79.33
